Assay outcomes as filed in PubChem BioAssay.
BAZ2B block – qHTS Assay for Inhibitors of BAZ2B | AlphaScreen BAZ2B-H3K14Ac peptide displacement | Potency, µM (highest dose often 114 µM), most hits filed as inhibitors | hit rate 4.4% among 360,000; further: nearly all actives have a fitted effect of over 60% in size
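AlphaScreen luminescence quantifies BAZ2B engagement of H3K14Ac peptide; the protein and biotinylated peptide are both at 50 nM final, buffer PBS pH 7.4 with 0.01% Tween-20, all steps at room temperature.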
HP1b chromo inh – HTS for Inhibitors of HP1-beta Chromodomain Interactions with Methylated Histone Tails. Chromobox protein homolog 1 (Homo sapiens), P83916. AlphaScreen HP1-beta / biotin-H3K9me3 peptide binding. Potency, µM (highest dose often 114 µM), actives largely listed as inhibitors. hit rate 0.56% among 390,000. AID 540317, 2011; further: nearly all actives have a fitted effect of over 70% in size
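Compound inhibition of the preformed complex between 50 nM HP1-beta and 50 nM biotinylated H3K9me3 peptide was read by AlphaScreen. Buffer was PBS pH 7.4 with 0.01% Tween-20. Incubations ran 30 min at room temperature, with 10 ug/mL donor/acceptor beads.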
G9a block – qHTS Assay for Inhibitors of Histone Lysine Methyltransferase G9a; Potency, µM (titrated, usually from 102 µM), actives largely listed as inhibitors; G9a H3K9 monomethylation, AlphaScreen, 2 h; hit rate 8.8% among 350,000; further: nearly all actives have a fitted effect of over 75% in size
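Chemiluminescent proximity detection of H3K9 monomethylation, read after 10 min bead incubation in the dark. Reaction: 20 nM G9a, 500 nM biotin-H3K9 peptide, 20 uM SAM cofactor, 2 h, room temperature, following 15 min enzyme-compound preincubation.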
JMJD2A Tudor inh – qHTS Assay for Inhibitors of JMJD2A-Tudor Domain | Potency, µM (top dose mostly 114 µM), actives largely listed as inhibitors | Lysine-specific demethylase 4A (Homo sapiens), O75164 | AlphaScreen JMJD2A-Tudor / H3K4me3 peptide binding | AID 504339, 2011 | hit rate 4.4% among 390,000; further: nearly all actives have a fitted effect of over 50% in size
L3MBTL1 inh – qHTS Assay for the Inhibitors of L3MBTL1; Lethal(3)malignant brain tumor-like protein 1 (Homo sapiens), Q9Y468; hit rate 0.66% among 230,000; AlphaScreen L3MBTL1–H3K9me1 peptide binding; AID 485360, 2010; Potency, µM (highest dose often 57.1 µM), actives largely listed as inhibitors; further: nearly all actives have a fitted effect of over 60% in size
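AlphaScreen assay: L3MBTL1 (50 nM final) was preincubated 30 min at room temperature with biotinylated H3(1-15)K9me1 peptide (75 nM final), then 30 min with library compounds; streptavidin donor and nickel chelate acceptor beads (10 ug/mL final) added, 30 min dark.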
Large screens that a line does not name were inactive; ! = repeats disagree. Most compounds without a hit are left out; they make up all but 11% or so of the library. The call rests on the fitted dose curve; in most records, active means well fitted inhibition curve with a large enough effect; inconclusive means small, poorly fitted or top-dose-only effect; inactive means no such curve, though single readings can be large or run the other way.

COc1cccc(N2CCN(C(=O)c3ccc4nc(N5CCCCC5)sc4c3)CC2)c1	G9a block 39.8µM, JMJD2A Tudor inh inconclusive (no result: L3MBTL1 inh)
N#CC1=C(N)NC(SCc2ccc(Br)cc2)=C(C#N)C12CCCCC2	BAZ2B block inconclusive, G9a block inconclusive, JMJD2A Tudor inh inconclusive
CCCS(=O)(=O)c1nc(S(=O)(=O)c2ccc(C)cc2)c(NCc2ccc3c(c2)OCO3)s1	G9a block 40µM
O=[N+]([O-])c1ccc(C(O)CSC(=S)N2CCCCC2)cc1 (stereo not given)	none (no result: L3MBTL1 inh)
O=C1c2[nH]nc(-c3ccccc3O)c2C(c2cccc(OCc3ccccc3)c2)N1CCCO (stereo not given)	none (no result: L3MBTL1 inh)
O=C(CSc1nnc(SCc2cccc3ccccc23)s1)N=Nc1c(O)[nH]c2ccccc12	BAZ2B block 50µM, G9a block inconclusive (no result: HP1b chromo inh, JMJD2A Tudor inh)
O=[N+]([O-])c1ccccc1OCCCn1cnc2ccccc21	BAZ2B block 22.4µM, HP1b chromo inh inconclusive, JMJD2A Tudor inh 0.794µM
COc1ccc2c(CNC3CCC(C)CC3)c(C(=O)O)n(Cc3ccc(F)cc3)c2c1 (stereo not given)	none (no result: L3MBTL1 inh)
CC1CC(C)(C)CC2(C1)NC(=S)N(c1ccccc1)N2 (stereo not given)	G9a block 28µM (no result: L3MBTL1 inh)
C(=C\c1ccccc1)/CN1CCN(C(c2ccccc2)c2ccccc2)CC1	BAZ2B block inconclusive
CN(C)CCCNC(=O)c1ccc(/C=N/O)nc1	JMJD2A Tudor inh 1.41µM
Cc1ccc(C)c(NC(=S)/C(=C(\[O-])c2ccc(Cl)s2)[n+]2ccccc2)c1	BAZ2B block 35µM, G9a block inconclusive, JMJD2A Tudor inh inconclusive, L3MBTL1 inh inconclusive
Cc1ccc(N=C2S/C(=C\c3cn(CC(=O)O)c4ccccc34)C(=O)N2C)cc1	BAZ2B block inconclusive, G9a block 79.4µM
Cn1cc([N+](=O)[O-])c(C(=O)Nc2ccc3nc(-c4ccccc4)[nH]c3c2)n1	G9a block inconclusive
CC(OC(=O)c1cc(=O)[nH]c2ccccc12)C(=O)Nc1ccccc1F (stereo not given)	G9a block 31.6µM
Cn1cnc2c(=O)oc3ccc(S(=O)(=O)Nc4ccc(F)cc4)cc3c21	none (no result: L3MBTL1 inh)
COc1cccc(C2CC(=O)Nc3c2c(=O)n(C)c2ncnn32)c1OC (stereo not given)	none (no result: L3MBTL1 inh)
COc1ccc(S(=O)(=O)N(Cc2nc(-c3cccc(C)c3)no2)C2CCCCC2)cc1	none (no result: L3MBTL1 inh)
CCOC(=O)Cn1c2c(c(=N)c3c1CCC3)CCCC2	none
C#CCOCCOCCOCCNc1nc(N2CCN(C(=O)[C@H](CCC(=O)O)n3cc(C(N)Cc4ccc(O)cc4)nn3)CC2)nc(N2CCN(C(=O)[C@H](CCCCN)n3cc(C(N)[C@H](C)CC)nn3)CC2)n1 (stereo not given in full)	BAZ2B block 79µM (no result: HP1b chromo inh, JMJD2A Tudor inh, L3MBTL1 inh)
CC(=O)Nc1ccc(NS(=O)(=O)c2ccc3c(c2)n(C)c(=O)n3C)cc1	BAZ2B block 79µM
O=c1[nH]c2cc3c(cc2cc1CN(CCc1ccccc1)Cc1nnnn1C1CCCC1)OCCO3	G9a block 16µM (no result: HP1b chromo inh, JMJD2A Tudor inh)
CCn1c(=O)c(C(=O)NCCc2ccccc2)c(O)c2ccccc21	none
Cc1c(C=NNc2ccccc2)[nH]c(=O)[nH]c1=O	none (no result: BAZ2B block, G9a block, L3MBTL1 inh)
CCC1Sc2ccc(S(=O)(=O)CCC(=O)Nc3cccc(Br)c3)cc2NC1=O (stereo not given)	BAZ2B block inconclusive, HP1b chromo inh inconclusive, JMJD2A Tudor inh 25.1µM (no result: L3MBTL1 inh)
Cc1ccc(S(=O)(=O)NCC23C=CC(O2)C2C(=O)N(c4ccccc4)C(=O)C23)cc1 (stereo not given)	HP1b chromo inh inconclusive, G9a block inconclusive, JMJD2A Tudor inh inconclusive (no result: L3MBTL1 inh)
O=C(Cn1c(-c2cccs2)cc2ccccc21)NCCCN1CCN(c2ccccc2F)CC1	none (no result: L3MBTL1 inh)
COC(=O)c1sccc1NC(=S)Nc1cc(C)ccc1OC	G9a block 50µM, JMJD2A Tudor inh inconclusive (no result: BAZ2B block, L3MBTL1 inh)
COC(=O)CSc1nnc(CNS(=O)(=O)c2ccc(C)cc2)n1C	none
COc1ccc(NC(=O)CSC2=Nc3ccccc3C3=NC(CCC(=O)NCCc4ccccc4)C(=O)N23)c(OC)c1 (stereo not given)	none (no result: L3MBTL1 inh)
Cc1ccc(NC(=O)C2CCCN2S(=O)(=O)c2ccc3nc(-c4ccccc4)[nH]c3c2)cc1F (stereo not given)	JMJD2A Tudor inh inconclusive (no result: L3MBTL1 inh)
CCN1CCN(C(=O)c2cc3c(=O)n(C)c4ccccc4c3n2C)CC1	G9a block inconclusive
C/C(=N\NC(N)=S)c1ccccc1	G9a block inconclusive
C=CCn1c(-c2ccccc2OC)n[nH]c1=S	G9a block 2µM, JMJD2A Tudor inh 6.3µM
CCC(C)NC(=O)Nc1ccc(Br)cc1 (stereo not given)	none
O=C(CCCn1c(=S)[nH]c2ccccc2c1=O)N1CCOCC1	BAZ2B block inconclusive, JMJD2A Tudor inh 22µM
CC1=C(C(=O)OCc2ccccc2)C(c2ccccc2Cl)NC(=O)N1CCCCCC(=O)O (stereo not given)	G9a block 79µM
Cc1nc(CC(=O)Nc2ccc(C(N)=O)cc2)cs1	none (no result: L3MBTL1 inh)
O=c1[nH]c2ccc(NS(=O)(=O)c3ccc(Cl)cc3)cc2[nH]1	G9a block 56µM
Cc1cc(C)cc(C(=O)NC(CC(N)=O)c2ccc(N3CCN(c4ccccn4)CC3)c([N+](=O)[O-])c2)c1 (stereo not given)	G9a block 79µM
COC(=O)C(C)Sc1n[nH]c(=S)s1 (stereo not given)	BAZ2B block inconclusive, HP1b chromo inh inconclusive, G9a block 6.3µM, JMJD2A Tudor inh 40µM (no result: L3MBTL1 inh)
O=C(O)c1ccc(Cl)c2c1C1C=CCC1C(c1ccccn1)N2 (stereo not given)	BAZ2B block 25µM, G9a block 2µM (no result: HP1b chromo inh, JMJD2A Tudor inh, L3MBTL1 inh)
O=C(Nc1ccc(F)cc1F)c1ccc(-n2cnc3cccnc32)cc1	none (no result: L3MBTL1 inh)
CCOC(=O)c1ccccc1NC(=O)c1ccc2nccnc2c1	JMJD2A Tudor inh 50µM, L3MBTL1 inh inconclusive (no result: BAZ2B block)
O=C(O)C(=O)/C(=C\c1ccccc1)c1ccc2ccccc2n1	G9a block 79µM, JMJD2A Tudor inh inconclusive (no result: L3MBTL1 inh)
COC(=O)c1cccc(-n2sc3ccccc3c2=O)c1	BAZ2B block 6.3µM, JMJD2A Tudor inh 14µM
CC(C)(C)c1cn(-c2ccc(Cl)cc2)c(=S)[nH]1	G9a block 2µM, JMJD2A Tudor inh 35µM (no result: L3MBTL1 inh)
O=C1CCCc2oc3c(cc(NS(=O)(=O)c4ccc5c6c(cccc46)C(=O)N5)c4ccccc43)c21	G9a block inconclusive (no result: L3MBTL1 inh)
Cc1cc(NC(=O)c2cc(-c3ccc(F)cc3)on2)nn1Cc1ccc(Cl)cc1	none (no result: L3MBTL1 inh)
